Source: PubChem BioAssay (Tox21)
Several values for one entry are separate records, joined by “and”; a condition that tells them apart may be missing. Equal values may be shown once. Records with an inconclusive call do not appear. Where a call stands in place of a potency, no number is given. More than one record can exist for a structure, and the calls need not agree. Activity calls are given as the source filed them. Unless noted, the call rests on the fitted dose curve; in most records, active means well fitted curve in the direction sought with a large enough effect in the repeat runs; inconclusive means weak or mixed curves; inactive means no such curve, though single readings can be large; an effect the other way counts as inactive or inconclusive.

Legend:
[1] = qHTS assay for small molecule agonists of the p53 signaling pathway (AID 651631; calls by dose curve; further: nearly all actives have a fitted effect of over 15% in size; further: potency means the concentration at half of the fitted maximal effect)
In short: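 HCT-116 cells carrying a beta-lactamase reporter under p53 response elements were dosed with compound for 16 h at 37 °C. LiveBLAzer B/G FRET substrate was then added for 2 h at room temperature, and fluorescence intensity was read to detect pathway agonism.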

[2] = qHTS assay for small molecules that induce genotoxicity in human embryonic kidney cells expressing luciferase-tagged ATAD5 (AID 651632); further: nearly all actives have a fitted effect of over 15% in size; further: potency means the concentration at half of the fitted maximal effect
In short: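 Genotoxicity read-out via ATAD5-luciferase: HEK293T cells, 16 hr compound incubation at 37C, Amplite detection.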

[3] = qHTS assay for small molecule agonists of the p53 signaling pathway - cell viability (AID 651633; calls by dose curve; further: nearly all actives have a fitted effect of over 30% in size; further: potency means the concentration at half of the fitted maximal effect)
In short: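 p53RE-bla cells were treated with compound for 16 hours at 37 C. Cytotoxicity was then measured as CellTiter-Glo luminescence after 30 min at room temperature.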

[4] = qHTS assay for small molecule disruptors of the mitochondrial membrane potential - cell viability (AID 720634; calls by dose curve;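 further: human HepG2 liver cancer cells; series mostly up to about 83 µM; nearly all actives have a fitted effect of over 20% in size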)
In short: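 Human hepatoma HepG2 cells were treated for 1 hr with test chemicals, then given m-MPI dye and CellTiter-Glo. Cell viability reflects luminescence proportional to cellular ATP.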

[5] = qHTS assay for small molecule disruptors of the mitochondrial membrane potential (AID 720635); further: potency means the concentration at half of the fitted maximal effect
In short: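 HepG2 cells exposed to compound 1 hr at 37C, then Mito-MPS dye 30 min. Ratio read of aggregate (540/590 nm) versus monomer (490/535 nm) fluorescence.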

[6] = qHTS assay to test for compound auto fluorescence at 590 nm (red) in HepG2 cells (AID 720674)
In short: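 Seeding: 2,000 HepG2 cells/well, MEM/10% FBS, overnight 37 C. Dosing: compound vs DMSO. Incubation: 1 hr, 37 C, 5% CO2. Read: fluorescence 540 ex/590 em, Rose Bengal sodium as red reference.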

[7] = qHTS assay to test for compound auto fluorescence at 535 nm (green) in HepG2 cells (AID 720675)
[8] = qHTS assay to test for compound auto fluorescence at 460 nm (blue) in HEK293 cells (AID 720678)
In short: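 Blue read-out at excitation 405 nm and emission 460 nm follows overnight compound exposure of HEK293 cells at 37C in 5% CO2. Activity is given as auto fluorescence equivalency to triamterene.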

[9] = qHTS assay to test for compound auto fluorescence at 590 nm (red) in HEK293 cells (AID 720679)
In short: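 Red channel, Ex/Em 540/590nm; signal expressed as equivalency to Rose Bengal sodium. HEK293, 2,000 cells/well, 10% dialyzed FBS; 23 nL compound pinned after 4-5 hr attachment; overnight 37C/5% CO2 before reading.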

[10] = qHTS assay for small molecules that induce genotoxicity in human embryonic kidney cells expressing luciferase-tagged ATAD5 - cell viability (AID 651634; calls by dose curve; further: nearly all actives have a fitted effect of over 25% in size; further: potency means the concentration at half of the fitted maximal effect)
In short: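 Live-cell protease activity (CellTiter-Fluor, fluorescence) indicates viability. HEK293T cells with luciferase-tagged ATAD5; 15.5 hr compound treatment at 37C.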

| Compound | Potency [1] | Potency [2] | Potency [3] | Potency [4] | Potency [5] | outcome [6] | outcome [7] | outcome [8] | outcome [9] | Potency [10] |
| --- | --- | --- | --- | --- | --- | --- | --- | --- | --- | --- |
| CC(O)COc1ccccc1 (centres undefined) | inactive | inactive | inactive | inactive | inactive | inactive | inactive | inactive | inactive |  |
| NC(=O)OCC(COC(N)=O)c1ccccc1 | inactive | inactive | inactive | inactive | inactive | inactive | inactive | inactive | inactive |  |
| OCCCc1ccccc1 | inactive | inactive | inactive | inactive | inactive | inactive | inactive | inactive | inactive |  |
| CO[C@H]1C=CO[C@@]2(C)Oc3c(C)c(O)c4c(O)c(c(/C=N/N5CCN(C)CC5)c(O)c4c3C2=O)NC(=O)/C(C)=C\C=C[C@H](C)[C@H](O)[C@@H](C)[C@@H](O)[C@@H](C)[C@H](OC(C)=O)[C@@H]1C | inactive | inactive | inactive | inactive | 10.6 µM (active) and 24.5 µM (active) and 11 µM (active) | inactive | inactive | inactive | inactive |  |
| CN(C)C=O | inactive | inactive | inactive |  |  | inactive | inactive | inactive | inactive | inactive |
| COc1ccc(O)cc1 | inactive | inactive | inactive | inactive | inactive | inactive | inactive | inactive | inactive |  |
| NC(=O)N/N=C/c1ccc([N+](=O)[O-])o1 | inactive | inactive | inactive | inactive | 15.4 µM (active) | inactive | inactive | inactive | inactive |  |
| Cc1cccc2ccccc12 | inactive | inactive | inactive | inactive | inactive | inactive | inactive | inactive | inactive |  |
| CN/C(=C\[N+](=O)[O-])NCCSCc1ccc(CN(C)C)o1 | inactive | inactive | inactive | inactive | inactive | inactive | inactive | inactive | inactive |  |
| CCCCC/C(C=O)=C\c1ccccc1 | inactive | inactive | inactive | inactive | inactive | inactive | inactive | inactive | inactive |  |
| CCOCCO | inactive | inactive | inactive | inactive | inactive | inactive | inactive | inactive | inactive |  |
| C1CNCCN1 | inactive | inactive | inactive | inactive | inactive | inactive | inactive | inactive | inactive |  |
| C#C[C@]1(O)CC[C@H]2[C@@H]3CCc4cc(O)ccc4[C@H]3CC[C@@]21C | 8.41 µM (active) and 7.64 µM (active) and 6.11 µM (active) | inactive | inactive | inactive | 13.3 µM (active) and 13.6 µM (active) and 17.2 µM (active) | inactive | inactive | inactive | inactive |  |
| C=CC(=O)NC(C)(C)CS(=O)(=O)O | inactive | inactive | inactive | inactive | inactive | inactive | inactive | inactive | inactive |  |
| O=c1cc[nH]c(=O)[nH]1 | inactive | inactive | inactive | inactive | inactive | inactive | inactive | inactive | inactive |  |
| NC(=O)c1ccc([N+](=O)[O-])cc1Cl | inactive | inactive | inactive | inactive | inactive | inactive | inactive | inactive | inactive |  |
| CC(C)(C)NCC(O)c1ccc(O)c(CO)c1 (centres undefined) | inactive | inactive | inactive | inactive | inactive | inactive | inactive | inactive | inactive |  |
| CCCCCCCCOc1ccc(C(=O)c2ccccc2)c(O)c1 | inactive | inactive | inactive | inactive | inactive and 61.1 µM (active) | inactive | inactive | inactive | inactive |  |
| COc1cc(O)c(C(=O)c2ccccc2)cc1S(=O)(=O)O |  | inactive | inactive | inactive | inactive | inactive | inactive | inactive | inactive |  |
| Nc1ccc(N=Nc2ccccc2)c(N)n1 |  | 11.9 µM (active) and 8.68 µM (active) and 9.69 µM (active) | inactive | inactive | 10.6 µM (active) and 30.8 µM (active) and 19.3 µM (active) | inactive | inactive | inactive | inactive | 23.7 µM (active) and 54.8 µM (active) |
| COC1=CC(=O)C[C@@H](C)[C@]12Oc1c(Cl)c(OC)cc(OC)c1C2=O |  |  |  | inactive | inactive | inactive | inactive | inactive | inactive | inactive |
| NC(=O)N1c2ccccc2C=Cc2ccccc21 |  | inactive | inactive | inactive | inactive | inactive | inactive | inactive | inactive | inactive |
| O=c1c(-c2ccc(O)cc2)coc2cc(O)cc(O)c12 |  |  | inactive | inactive | 5.96 µM (active) and 1.07 µM (active) and 8.63 µM (active) | inactive | inactive | inactive | inactive |  |
| Cc1cnc(NC(=O)C2=C(O)c3ccccc3S(=O)(=O)N2C)s1 | inactive | inactive | inactive | inactive |  | inactive | inactive | inactive | inactive |  |

| Compound | Potency [1] | Potency [2] | Potency [3] | Potency [4] | Potency [5] | outcome [6] | outcome [7] | outcome [8] | outcome [9] | Potency [10] |
| --- | --- | --- | --- | --- | --- | --- | --- | --- | --- | --- |
| Cc1c(N(C)C)c(=O)n(-c2ccccc2)n1C |  | inactive | inactive | inactive | inactive | inactive | inactive | inactive | inactive |  |
| N[C@@H](Cc1c[nH]c2ccccc12)C(=O)O |  |  | inactive | inactive | inactive | inactive | inactive | inactive | inactive | inactive |
| c1ccc2[nH]c(-c3cscn3)nc2c1 |  |  | inactive | inactive |  | inactive | inactive | inactive | inactive | inactive |
| N[C@@H](Cc1c[nH]c2ccc(O)cc12)C(=O)O |  | inactive | inactive | inactive | 26.6 µM (active) and 941 nM (active) | inactive | inactive | inactive | inactive | inactive |
| COC(=O)c1ccc(O)cc1 | inactive | inactive | inactive |  |  | inactive | inactive | inactive | inactive |  |
| CC(C)(C)CC(C)(C)c1ccc(O)c(-n2nc3ccccc3n2)c1 |  | inactive | 49.2 µM (active) and 48.6 µM (active) | inactive | 10.6 µM (active) and 24.7 µM (active) and 30.6 µM (active) | inactive | inactive | inactive | inactive | inactive |
| O=C(O)Cc1cccc2ccccc12 | inactive | inactive | inactive | inactive |  | inactive | inactive | inactive | inactive |  |
| O=C1OC(c2ccc(O)cc2)(c2ccc(O)cc2)c2ccccc21 |  | inactive | inactive | inactive | 21.1 µM (active) and 48.2 µM (active) and 68.6 µM (active) | inactive | inactive | inactive | inactive | inactive |
| CCn1cc(C(=O)O)c(=O)c2ccc(C)nc21 |  | inactive |  | inactive | inactive | inactive | inactive | inactive | inactive |  |
| CCCCCCCCCCCCCCCCCC(=O)OCC(O)CO (centres undefined) |  | inactive | inactive | inactive | inactive | inactive | inactive | inactive | inactive | inactive |
| O=C(OCc1ccccc1)c1ccccc1 |  | inactive | inactive | inactive | inactive | inactive | inactive | inactive | inactive | inactive |
| CCCCOC(=O)CCCCCCCCC(=O)OCCCC |  | inactive | inactive | inactive | inactive | inactive | inactive | inactive | inactive |  |
| C[C@]12CC[C@@H]3c4ccc(O)cc4CC[C@H]3[C@@H]1CCC2=O |  |  |  | inactive | 13.3 µM (active) and 6.87 µM (active) | inactive | inactive | inactive | inactive | inactive |
| NC(N)=NC(N)=NCCc1ccccc1 |  | inactive | inactive | inactive | inactive | inactive | inactive | inactive | inactive |  |
| C[C@]12CC[C@@H]3c4ccc(O)cc4C[C@@H](CCCCCCCCCS(=O)CCCC(F)(F)C(F)(F)F)[C@H]3[C@@H]1CC[C@@H]2O (some centres undefined) | inactive | inactive | inactive |  | 2.66 µM (active) and 2.73 µM (active) | inactive | inactive | inactive | inactive |  |
| CC1=C(/C=C/C(C)=C/C=C/C(C)=C/C(=O)O)C(C)(C)CCC1 |  | inactive | inactive and 68.7 µM (active) | inactive | inactive and 27.3 µM (active) | inactive | inactive | inactive | inactive |  |
| CCc1cc(C(N)=S)ccn1 | inactive |  | inactive | inactive | inactive | inactive | inactive | inactive | inactive | inactive |
| Cn1cnc2c1c(=O)[nH]c(=O)n2C |  | inactive | inactive | inactive | inactive | inactive | inactive | inactive | inactive | inactive |
| CCN(CC)CCOC(=O)c1ccc(N)cc1 | inactive | inactive | inactive | inactive |  | inactive | inactive | inactive | inactive |  |
| COc1cc2c(c(OC)c1OC)-c1ccc(OC)c(=O)cc1[C@@H](NC(C)=O)CC2 |  | 266 nM (active) and 48 nM (active) and 54.5 nM (active) | inactive | inactive | 3.35 µM (active) and 1.52 µM (active) and 1.37 µM (active) | inactive | inactive | inactive | inactive |  |
| COCC(C)N (centres undefined) | inactive | inactive | inactive | inactive | inactive | inactive | inactive | inactive | inactive |  |
| NCCNc1cccc2ccccc12 |  | inactive | inactive | inactive |  | inactive | inactive | inactive | inactive |  |
| CC(=O)/C=C/C1=C(C)CCCC1(C)C |  | inactive | inactive | inactive |  | inactive | inactive | inactive | inactive |  |
| CCCCOCCOCCOC(C)=O | inactive | inactive | inactive | inactive | inactive | inactive | inactive | inactive | inactive |  |
